Out of some 310,000 compounds screened, about 14,000 (4.5%) showed an effect of 50% or more. Effects have a minus sign here. What follows is part of a selection rich in strong results, with near analogues and random picks from the rest.
Target: human ether-à-go-go-related gene (hERG) potassium channel (human, UniProt Q12809)
Assay: primary screen, population patch clamp on CHO cells stably expressing hERG; higher = less effect of the substance
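Further: peak tail current of the secondary pulse compared with the same well before compound.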

Chain of human ether-à-go-go-related gene (hERG) potassium channel (Q12809 whole entry, looked up): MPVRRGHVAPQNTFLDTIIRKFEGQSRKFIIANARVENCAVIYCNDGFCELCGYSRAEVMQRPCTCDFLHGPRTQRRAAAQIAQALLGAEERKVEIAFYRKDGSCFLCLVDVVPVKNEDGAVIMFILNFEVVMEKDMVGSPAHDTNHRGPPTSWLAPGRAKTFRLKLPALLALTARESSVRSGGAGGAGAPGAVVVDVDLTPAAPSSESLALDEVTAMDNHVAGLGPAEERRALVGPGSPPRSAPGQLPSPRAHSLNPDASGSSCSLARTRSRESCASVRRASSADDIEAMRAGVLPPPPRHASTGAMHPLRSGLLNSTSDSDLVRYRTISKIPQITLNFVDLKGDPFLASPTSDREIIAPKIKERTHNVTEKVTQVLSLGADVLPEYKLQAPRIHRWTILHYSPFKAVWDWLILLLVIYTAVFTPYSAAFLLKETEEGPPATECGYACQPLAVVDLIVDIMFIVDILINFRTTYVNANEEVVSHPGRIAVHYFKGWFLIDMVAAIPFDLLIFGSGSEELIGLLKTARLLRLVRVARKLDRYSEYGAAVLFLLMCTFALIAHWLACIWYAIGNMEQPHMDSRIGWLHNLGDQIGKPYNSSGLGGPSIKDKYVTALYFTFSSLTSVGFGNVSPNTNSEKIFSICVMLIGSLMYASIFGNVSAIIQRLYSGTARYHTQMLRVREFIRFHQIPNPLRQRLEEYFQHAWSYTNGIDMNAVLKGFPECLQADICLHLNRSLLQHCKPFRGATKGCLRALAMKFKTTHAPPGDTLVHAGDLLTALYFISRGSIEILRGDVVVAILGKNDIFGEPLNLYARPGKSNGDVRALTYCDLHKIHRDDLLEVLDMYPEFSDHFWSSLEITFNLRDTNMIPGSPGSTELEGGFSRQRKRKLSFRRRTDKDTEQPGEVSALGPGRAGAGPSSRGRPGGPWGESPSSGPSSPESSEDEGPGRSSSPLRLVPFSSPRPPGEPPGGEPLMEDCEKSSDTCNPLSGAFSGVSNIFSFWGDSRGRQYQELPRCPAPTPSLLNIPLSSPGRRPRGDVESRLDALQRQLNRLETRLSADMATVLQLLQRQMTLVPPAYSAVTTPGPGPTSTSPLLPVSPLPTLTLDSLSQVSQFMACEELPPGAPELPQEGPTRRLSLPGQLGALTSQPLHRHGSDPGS

Row | SMILES | hERG current change (%, negative = inhibition) at 10uM [%]
1 | COc1ccc(OC)c(CN2CCN(Cc3cc(=O)oc4cc(O)ccc34)CC2)c1 | -74.8
2 | O=c1c2ccccc2c(C=NCCCN2CCOCC2)c(O)n1Cc1ccccc1 | -47.7
3 | Clc1ccc(OCCOCCOc2cccc3cccnc23)c(Br)c1 | 0.0859
4 | CC1CCN(CCCCOc2ccc(C(C)(C)C)cc2)CC1.O=C(O)C(=O)O | -59.6
5 | CCC(c1nnnn1CCOC)N1CCN(C(=O)c2ccco2)CC1.Cl (stereo not shown) | 9.17
6 | CCOC(=O)c1oc2ccccc2c1NC(=O)COc1ccc(F)cc1 | 14
7 | Cc1ccc(N=CC2=C(O)CC(c3ccccc3Cl)CC2=O)cc1 (stereo not shown) | -6.91
8 | Cn1c(=O)c2c(ncn2C)n(C)c1=O | 10.1
9 | Brc1ccc(-c2nnc(-c3ccccc3)c(N3CCSCC3)n2)cc1 | 4.62
10 | O=C(NCCN1CCOCC1)c1csc2c1CCCCC2 | 5.21
11 | Cc1oc2ccc(O)c(CN3CCOCC3)c2c1C(=O)c1ccc(Cl)cc1 | -41
12 | O=C(CCCCn1c(=O)c2ccccc2n(Cc2ccccc2F)c1=O)NC1CCN(Cc2ccccc2)CC1 | -9.04
13 | CCN(CC(=O)Nc1c(F)cccc1F)C(=O)CCOc1ccc(C)cc1 | -2.71
14 | COc1ccc(NC(=O)CN(C)S(=O)(=O)c2ccc3c(c2)n(C)c(=O)c(=O)n3C)cc1 | 14
15 | CCOC(=O)c1c(C)nc2ccccc2c1-c1ccccc1.Cl | -30.8
16 | COC(=O)c1ccc2c(c1)S(=O)(=O)NC(=NCc1ccco1)S2 | -23.8
17 | Cc1cc(NC(=O)CSc2[nH]c(=O)cc(C(F)(F)F)c2C#N)no1 | -2.45
18 | CC(C)(C)c1ccc(C(=O)NCCCN2CCN(CCCNC(=O)c3ccc(C(C)(C)C)cc3)CC2)cc1 | -63.6
19 | CCCCCn1c(N(C)Cc2ccccc2)nc2c1c(=O)[nH]c(=O)n2C | -17.1
20 | CCN(c1ccccc1)S(=O)(=O)c1cccc(C(=O)NCC(c2ccco2)N2CCCC2)c1 (stereo not shown) | -59.3
21 | CCN(CC(=O)NCc1cccs1)C(=O)/C=C/c1ccc(C)cc1 | -29.4

Row | SMILES | hERG current change (%, negative = inhibition) at 10uM [%]
22 | CCN1C(=O)/C(=C2/C=CC=CN2C)SC1=S | -35.2
23 | Cc1c(N)c(C(C)(C)C)cc(C(C)(C)C)c1[N+](=O)[O-] | 0.751
24 | CCn1c(CNC(=O)c2cccc(C)c2)nnc1SCC(=O)Nc1nnc(C)s1 | 15.4
25 | CCN(CC(=O)NCc1ccc(F)cc1)C(=O)c1ccc(Cl)cc1 | -23.7
26 | CN1CCN(CCc2nc3cc(NC(=O)COc4ccccc4)ccc3n2C)CC1 | -32.6
27 | CC(C)n1c(=N)c(C(=O)NCCc2ccccc2)cc2c(=O)n3ccccc3nc21 | -75.1
28 | CC(C)NC(=O)C1CCN(C2CCN(C(=O)c3cc4c(s3)CCCCC4)CC2)CC1 | -51.8
29 | O=C(NCc1ccc2c(c1)OCO2)c1cc2ccccc2oc1=O | 12
30 | O=C(CSc1ccsc1[N+](=O)[O-])NCCc1ccccc1 | 2.6
31 | O=C(NCCN1CCOCC1)c1ccc(CS(=O)(=O)c2c(Cl)cccc2Cl)o1 | 0.302
32 | Cc1cccc(C(=O)NC2CCN(CC(=O)NCc3ccccc3F)CC2)c1 | -33.2
33 | Cc1ccc(S(C)(=O)=O)cc1C(=O)N1CC(C(N)=O)Oc2ccccc21 (stereo not shown) | 15.6
34 | O=C(NCCN1CCN(C(=O)c2cccs2)CC1)C(=O)Nc1ccc(Br)cc1 | -73.7
35 | CCc1ccccc1NC(=S)N(CCN(C)C)C(C)c1ccccn1 (stereo not shown) | -30.8
36 | CC(=O)c1cccc(NC(=O)/C(=C\c2cccnc2)NC(=O)c2ccco2)c1 | -10.6
37 | CCN1CCN(C(=S)Nc2cccc(C(F)(F)F)c2)CC1 | -7.79
38 | CCN1CCN(c2ncnc3scc(-c4ccc(C)c(C)c4)c23)CC1 | -76.4
39 | COc1ccc(CNC(=S)Nc2ccc(S(N)(=O)=O)cc2)cc1 | 22.1
40 | CNC(=S)N1CCN(c2nc(-c3ccc(Cl)cc3)cs2)CC1 | 14.7
41 | COc1ccc(C(=O)c2sc3nc(-c4ccccc4)ccc3c2N)cc1OC | 18.1
42 | COc1ccccc1CCCNC(=O)C1CCC(=O)N(CCCN2CCCC2=O)C1 (stereo not shown) | 14

Row | SMILES | hERG current change (%, negative = inhibition) at 10uM [%]
43 | Cc1noc(C)c1COc1ccc(C(=O)OCC(=O)NCCN2C(=O)CSC2=O)cc1 | -8.06
44 | CCc1ccc(NC(=O)CCn2c(=O)oc3ccccc32)cc1 | -10.1
45 | COc1cc(OC)nc(Oc2cc(/C=N/O)ccc2OC)n1 | 0.516
46 | O=C(C1=C[C@@H](C2CCCCC2)C[C@@H](OCc2ccc(CO)cc2)O1)N1CCOCC1 | -23.9
47 | CCS(=O)(=O)CCSC(=N)N.Cl | -53.3
48 | COc1ccc(N2CC(C(=O)N3CCC(c4nc5ccccc5[nH]4)CC3)CC2=O)cc1 (stereo not shown) | -19.3
49 | COc1ccc2cc(Br)ccc2c1CC(=O)NC(C)(C)C | 17.3
50 | CCOC(=O)C1CCC2(CC1)C(C#N)=C(N)Oc1n[nH]c(C)c12 (stereo not shown) | -14.2
51 | CCOc1ccc(-n2ccnc(SCC(=O)Nc3ccc(OC)cc3OC)c2=O)cc1 | 9.58
52 | CCC1CCCCN1S(=O)(=O)c1ccccc1 (stereo not shown) | -13
53 | COc1ccccc1C1CCN(Cc2cccc3ccccc23)CC1 | -13.9
54 | Cc1ccccc1CNC(=O)CCC(=O)N1CCOc2ccc(Cl)cc21 | -24.2
55 | O=S(=O)(NCc1ccccn1)c1cc(OCC(F)(F)F)ccc1OCC(F)(F)F | -69.9
56 | O=C1O/C(=C/c2ccccc2)c2ccccc21 | -3.12
57 | CCOC(=O)c1c(CN2CCOCC2)oc2ccc(OC)cc12 | -7.29
58 | CCOC(=O)N1CCN(c2nc(-c3cccc(OC)c3)cc(C(F)(F)F)n2)CC1 | 6.67
59 | CCCc1c(C)nc(N2CCN(c3ccccc3OC)CC2)[nH]c1=O | 25.2
60 | Cc1nc2cc(NS(=O)(=O)c3ccccc3)ccc2n1C | 9.21
61 | COc1ccccc1/C=C/CN1CCCC(CCC(=O)NCc2ccccc2F)C1 (stereo not shown) | -65.7
62 | COc1ccc(CN2CCN(C(=O)c3cc(C4CC4)nn3-c3ccccc3)CC2)cc1F | -48.6
63 | CC1CCCN(CCOCCOc2ccc(Br)cc2Cl)C1.O=C(O)C(=O)O (stereo not shown) | -71

Row | SMILES | hERG current change (%, negative = inhibition) at 10uM [%]
64 | Fc1ccc(N2CCN(Cc3c[nH]c4ccccc34)CC2)cc1 | -68.3
65 | COc1ccccc1CNC(=O)C1CC2Cn3c(nc4cc5ccccc5cc43)C2N1C (stereo not shown) | -43.8
66 | CN(C)C(CNC(=O)c1ccc(NS(=O)(=O)c2cccc([N+](=O)[O-])c2)cc1)c1ccco1 (stereo not shown) | 12.4
67 | O=C(c1ccco1)N1CCC(c2nc(-c3ccccc3Cl)no2)CC1 | -11.5
68 | CC(C)c1ccc(NC(=S)NN(c2ccccc2)c2ccccc2)cc1 | 12.7
69 | Cc1ccc(NC2CCCN(C(=O)CCc3ccncc3)C2)cc1C (stereo not shown) | -24.5
70 | COc1cccc2sc(N(CCCN(C)C)C(=O)c3ccc(S(=O)(=O)N4CCCc5ccccc54)cc3)nc12.Cl | -68.3
71 | Cc1ccc(Nc2ccc3nonc3c2[N+](=O)[O-])cc1 | 2.88
72 | COc1ccc(C)c2sc(N(CCN(C)C)C(=O)c3ccc4ccccc4c3)nc12.Cl | -20.7
73 | COS(=O)(=O)[O-].C[N+]1(C)CCC(=C(c2ccccc2)c2ccccc2)CC1 | -71
74 | COc1cc(OC)cc(C(=O)NC(C(=O)Nc2ccc3c(c2)CCC3)C(C)C)c1 (stereo not shown) | -1.96
75 | COc1ccccc1Oc1cc(F)nc(N)n1 | 5.82
76 | COc1ccc(NC(=O)CSc2nnc(CNc3ccc(C)cc3)n2C)cc1 | 25.2
77 | Cc1cc(Br)ccc1SCC(=O)OCC(=O)N1CCN(C(=O)c2ccco2)CC1 | -66.8
78 | O=C(N[C@@H](Cc1ccccc1)c1nc2ccccc2[nH]1)c1cc([N+](=O)[O-])ccc1Cl | -28
79 | O=C(CCCNS(=O)(=O)c1cccs1)N1CCN(c2ccc(F)cc2)CC1 | -43.2
80 | O=P1(Nc2cccnc2)COc2ccccc2OC1 | 30.6
81 | CC1CC(C)CN(c2ncnc3c2cnn3C)C1 (stereo not shown) | -69.8
82 | CC(=O)c1ccc(NCC(=O)N2CCN(S(=O)(=O)c3ccccc3)CC2)cc1 | -5.61
